From ChEMBL document CHEMBL3433997, “St. Jude Leishmania screening dataset” (2016)

Experiments:
Assay type in all cases: functional
[1] = molecular target: Solute carrier family 2, facilitated glucose transporter member 1 (Homo sapiens) (UniProt P11166); assay: ST_JUDE_LEISH: Cytotoxicity at 2uM final concentration against transgenic Leishmania Mexicana promastigotes LmGLUT1 that are glucose transport deficient and complemented with the human glucose transporter GLUT1. Activity is measured by DNA content using SYBR green in vitro
[2] = molecular target: Hexose transporter 1 (Plasmodium falciparum) (UniProt O97467); assay: ST_JUDE_LEISH: Cytotoxicity at 2uM final concentration against transgenic Leishmania Mexicana promastigotes LmPfHT that are glucose transport deficient and complemented with the Plasmodium falciparum hexose transporter. Activity is measured by DNA content using SYBR green in vitro
[3] = molecular target: Glucose transporter (Leishmania mexicana) (UniProt O61059); assay: ST_JUDE_LEISH: Cytotoxicity at 2uM final concentration against transgenic Leishmania Mexicana promastigotes LmGT2 that are glucose transport deficient and complemented with the L. Mexicana glucose transporter 2. Activity is measured by DNA content using SYBR green in vitro

Sequence of Solute carrier family 2, facilitated glucose transporter member 1 (Homo sapiens) (P11166 whole entry): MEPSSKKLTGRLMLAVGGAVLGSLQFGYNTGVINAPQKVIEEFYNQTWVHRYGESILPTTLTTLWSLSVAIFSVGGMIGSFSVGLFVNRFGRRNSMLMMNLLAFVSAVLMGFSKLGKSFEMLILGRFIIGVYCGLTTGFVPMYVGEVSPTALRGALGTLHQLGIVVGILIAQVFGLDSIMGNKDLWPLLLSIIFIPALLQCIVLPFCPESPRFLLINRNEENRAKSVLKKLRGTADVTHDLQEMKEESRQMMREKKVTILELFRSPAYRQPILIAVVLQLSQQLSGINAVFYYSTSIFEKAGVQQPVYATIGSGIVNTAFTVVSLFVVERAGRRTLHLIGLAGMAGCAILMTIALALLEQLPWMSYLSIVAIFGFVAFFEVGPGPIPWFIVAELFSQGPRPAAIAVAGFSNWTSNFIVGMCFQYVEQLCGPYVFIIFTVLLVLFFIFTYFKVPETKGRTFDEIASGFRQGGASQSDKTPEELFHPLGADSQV

Q: What does the source list for `Cc1cc(N[C@@H](CC(C)C)C(=O)NCCOc2ccccc2)nc(Nc2ccccc2)n1`?
A: inhibition [1]: 6.84%; inhibition [2]: 2.42%; inhibition [3]: 1.29%

Q: How did the inhibition [1] turn out when `O=C(NCc1cccc(F)c1)Nc1cccc(-c2ccc(-c3nc4cc(F)ccc4[nH]3)cc2)c1` was run?
A: Its inhibition is 2.2%.

Q: What about the inhibition [2] of the same molecule?
A: The inhibition was 3.53%.

Q: And the inhibition [3]?
A: The inhibition was 6.86%.

Q: With `C=CCn1c(C)cc(C(=O)COc2ccc(S(=O)(=O)N3CCOCC3)cc2[N+](=O)[O-])c1C` as the molecule, how does the inhibition [1] read?
A: Its inhibition is 2.97%.

Q: And the inhibition [2]?
A: Its inhibition is 0.91%.

Q: What about the inhibition [3] of the same molecule?
A: Its inhibition is 0.84%.

Q: With `CCN1CCN(CCCNc2c3ccc(Cl)cc3nc3ccc(OC)cc23)CC1` as the molecule, how does the inhibition [1] read?
A: Its inhibition is 9.58%.

Q: What about the inhibition [2] of the same molecule?
A: Its inhibition is 9.46%.

Q: What about the inhibition [3] of the same molecule?
A: Its inhibition is 8.38%.

Q: With `Oc1ccc(CCNCCCCCCNCCc2ccc(Cl)c3ccccc23)cc1O` as the molecule, how does the inhibition [1] read?
A: Its inhibition is -0.26%.

Q: What about the inhibition [2] of the same molecule?
A: Its inhibition is -2.07%.

Q: And the inhibition [3]?
A: Its inhibition is -2.9%.

Q: What does the source list for `CN(C)c1ccc(-c2ccc(C(=O)NC3CCN(Cc4ccccc4F)CC3)s2)cc1`?
A: inhibition [1]: 6.98%; inhibition [2]: 0.05%; inhibition [3]: 1.85%

Q: For `COc1cccc(OC)c1CN1CCC(N(C)CCCCCCCCCN2CCC(OC(=O)Nc3ccccc3-c3ccccc3)CC2)CC1`, which inhibition [1] is on record?
A: The inhibition was 113%.

Q: And the inhibition [2]?
A: Its inhibition is 108%.

Q: What about the inhibition [3] of the same molecule?
A: Its inhibition is 111%.

Q: `Cc1noc(C)c1-c1ccc2c(Nc3ccc(Cl)cc3)c(C(N)=O)cnc2c1` was tested. Which inhibition [1] did it give?
A: Its inhibition is 24.3%.

Q: And the inhibition [2]?
A: The inhibition was 29.3%.

Q: What about the inhibition [3] of the same molecule?
A: The inhibition was 12.9%.

Q: Which results are given for `N#CC(c1ccc(Br)cc1)c1ccc2c(C(F)(F)F)cc(C(F)(F)F)nc2n1` (centres undefined)?
A: inhibition [1]: 4.94%; inhibition [2]: 4.44%; inhibition [3]: 0.48%

Q: With `N=C1NC(=N)N(OCCCCCCON2C(=N)NC(=N)NC2C=Cc2ccccc2)C(C=Cc2ccccc2)N1` (centres undefined) as the molecule, how does the inhibition [1] read?
A: The inhibition was 1.73%.

Q: And the inhibition [2]?
A: Its inhibition is 2.16%.

Q: What about the inhibition [3] of the same molecule?
A: Its inhibition is 10.7%.

Q: Which inhibition [1] does the source give for `COc1ccc2nccc([C@@H](O)CN3CCC(NS(=O)(=O)c4cc5c(cc4Cl)SCC(=O)N5)CC3)c2c1` here?
A: The inhibition was 1.57%.

Q: What about the inhibition [2] of the same molecule?
A: The inhibition was 1.6%.

Q: What about the inhibition [3] of the same molecule?
A: The inhibition was -0.41%.

Q: With `CC1(C(=O)Nc2ccc([N+](=O)[O-])cc2O)CC2c3ccccc3C1c1ccccc12` (centres undefined) as the molecule, how does the inhibition [1] read?
A: Its inhibition is 2.18%.

Q: What about the inhibition [2] of the same molecule?
A: The inhibition was 3.79%.

Q: And the inhibition [3]?
A: The inhibition was 0.74%.

Q: What does the source list for `COC(=O)c1cccc(CNCc2ccc(-c3ccc(-c4nc5cc(C(F)(F)F)ccc5[nH]4)cc3)cc2)c1`?
A: inhibition [1]: 3.94%; inhibition [2]: 1.94%; inhibition [3]: 2.35%

Q: Which inhibition [1] does the source give for `O=C(NC1CCN(Cc2ccccc2)CC1)c1cc(C(=O)NC2CCN(Cc3ccccc3)CC2)cc(C(=O)NC2CCN(Cc3ccccc3)CC2)c1` here?
A: The inhibition was 5.09%.

Q: And the inhibition [2]?
A: Its inhibition is 4.78%.

Q: And the inhibition [3]?
A: The inhibition was 4.94%.

Q: Which results are given for `CC1(C)N=C(N)N=C(N)N1OCCc1ccc2ccccc2c1`?
A: inhibition [1]: 1.63%; inhibition [2]: 1.47%; inhibition [3]: 3.22%

Q: Which results are given for `CCOc1cc(NCCCNc2ncc([N+](=O)[O-])cc2C)nc2ccccc12`?
A: inhibition [1]: 1.72%; inhibition [2]: -1.69%; inhibition [3]: 0.83%

Q: What does the source list for `Cn1cc(CCNc2ccnc(N3CCC(c4ncc[nH]4)CC3)n2)c2ccccc21`?
A: inhibition [1]: -2.77%; inhibition [2]: -1.57%; inhibition [3]: -2.28%

Q: With `CN1CCC(Oc2ccc(CN3CC[C@H](NC(=O)c4ccc(Cl)c(F)c4)C3)c3ccccc23)C1` (some centres undefined) as the molecule, how does the inhibition [1] read?
A: Its inhibition is 0.38%.

Q: And the inhibition [2]?
A: Its inhibition is 3.36%.

Q: What about the inhibition [3] of the same molecule?
A: Its inhibition is 2.67%.

Q: `CNC(=O)c1cc(S(=O)(=O)Nc2ccc(OC)cc2)cs1` was tested. Which inhibition [1] did it give?
A: Its inhibition is 0.48%.

Q: What about the inhibition [2] of the same molecule?
A: Its inhibition is 0.9%.

Q: What about the inhibition [3] of the same molecule?
A: Its inhibition is 2.1%.

Q: For `Cc1ccc(Nc2nc(C)cc(Nc3cccc(C#N)c3)n2)cc1`, which inhibition [1] is on record?
A: Its inhibition is 42.3%.

Q: And the inhibition [2]?
A: Its inhibition is 65.8%.

Q: What about the inhibition [3] of the same molecule?
A: Its inhibition is 16.3%.

Q: `COc1cc2nc(N3CCC(CNC(=O)/C=C/c4cccc(C)c4)CC3)nc(N)c2cc1OC` was tested. Which inhibition [1] did it give?
A: The inhibition was 7.71%.

Q: What about the inhibition [2] of the same molecule?
A: The inhibition was 0.18%.

Q: And the inhibition [3]?
A: Its inhibition is -0.03%.

Q: For `CCCC(=O)Nc1ccc(OCCCN(Cc2ccccc2OC(F)(F)F)c2ccc(C#N)c(C(F)(F)F)c2)cc1`, which inhibition [1] is on record?
A: Its inhibition is 3.69%.

Q: And the inhibition [2]?
A: The inhibition was 9.22%.

Q: What about the inhibition [3] of the same molecule?
A: The inhibition was 5.47%.

Q: Which results are given for `O=C(Nc1ccc(OC2CCN(Cc3ccc(F)cc3)CC2)c(Cl)c1)c1cccs1`?
A: inhibition [1]: 2.99%; inhibition [2]: 0.38%; inhibition [3]: 8.58%

Q: With `CCCN(CCCCCCNCCc1ccc(Cl)cc1)CCc1ccc(O)c(O)c1` as the molecule, how does the inhibition [1] read?
A: Its inhibition is -4.9%.

Q: And the inhibition [2]?
A: The inhibition was -1.72%.

Q: And the inhibition [3]?
A: Its inhibition is -4.57%.

Q: With `COc1cc2c(cc1OC)C(C(=O)Nc1ccc(C(F)(F)F)cc1)C(c1cccs1)N(C)C2=O` (centres undefined) as the molecule, how does the inhibition [1] read?
A: The inhibition was 2.92%.

Q: And the inhibition [2]?
A: Its inhibition is 3.56%.

Q: What about the inhibition [3] of the same molecule?
A: The inhibition was 1.2%.

Q: Which results are given for `CC(=O)c1cccc(NC(=O)NC2CCN(CCCCCNC(=O)/C=C/c3ccc(Cl)c(Cl)c3)CC2)c1`?
A: inhibition [1]: 1.56%; inhibition [2]: 2.6%; inhibition [3]: 5.52%

Q: What does the source list for `CCC(C)NS(=O)(=O)c1ccc2nc(Nc3cccc(SC)c3)n(C(C)C(C)C)c2c1` (centres undefined)?
A: inhibition [1]: 3.91%; inhibition [2]: 4.3%; inhibition [3]: 3.8%

Q: `CCOc1cc(C(=O)Nc2ccccc2N2CCN(S(C)(=O)=O)CC2)cc(OCC)c1OCC` was tested. Which inhibition [1] did it give?
A: Its inhibition is 3.72%.

Q: What about the inhibition [2] of the same molecule?
A: Its inhibition is 3.96%.

Q: And the inhibition [3]?
A: The inhibition was 3.43%.
